# Results from PubChem BioAssay (NCATS).
# Records with an inconclusive call do not appear. Where a call stands in place of a potency, no number is given. The source made the active and inactive calls. The call rests on the fitted dose curve.
# Target: Nucleoprotein (Lymphocytic choriomeningitis virus (strain Armstrong)) (UniProt P09992)
# Experiment: qHTS for Inhibitors of the Functional Ribonucleoprotein Complex (vRNP) of Lymphocytic Choriomeningitis Arenaviruses (LCMV): LCMV Primary Screen - GLuc reporter signal (AID 1347086); further: nearly all actives have a fitted effect of over 70% in size
# Settings: LCMV minigenome vRNP cell assay, Gaussia luciferase reporter; series mostly up to 57.5 µM
# Potency means the concentration at half of the fitted maximal effect.
# Sequence of Nucleoprotein (Lymphocytic choriomeningitis virus (strain Armstrong)) (P09992 whole entry, looked up): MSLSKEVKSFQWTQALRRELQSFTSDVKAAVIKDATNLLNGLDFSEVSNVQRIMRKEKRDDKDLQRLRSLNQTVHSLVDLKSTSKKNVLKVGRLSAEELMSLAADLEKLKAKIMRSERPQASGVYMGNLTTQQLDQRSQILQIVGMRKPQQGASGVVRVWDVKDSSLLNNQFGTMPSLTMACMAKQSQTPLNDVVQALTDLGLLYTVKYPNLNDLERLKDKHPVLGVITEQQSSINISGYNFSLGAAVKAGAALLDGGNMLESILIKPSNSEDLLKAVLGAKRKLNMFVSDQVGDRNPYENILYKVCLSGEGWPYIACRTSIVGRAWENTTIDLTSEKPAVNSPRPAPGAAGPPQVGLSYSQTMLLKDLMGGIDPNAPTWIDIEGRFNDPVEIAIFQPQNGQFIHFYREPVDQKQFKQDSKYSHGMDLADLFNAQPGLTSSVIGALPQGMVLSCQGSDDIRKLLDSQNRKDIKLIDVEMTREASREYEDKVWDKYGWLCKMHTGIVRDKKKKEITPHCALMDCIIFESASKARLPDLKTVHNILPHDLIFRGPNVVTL
row,SMILES,Potency
1,Cc1ccc(O)c([C@H](CCN(C(C)C)C(C)C)c2ccccc2)c1,inactive
2,CC(C)Oc1ccc2c(=O)c(-c3ccccc3)coc2c1,inactive
3,CCCN[C@H]1CCc2nc(N)sc2C1,inactive
4,C[n+]1ccccc1/C=N/O,inactive
5,Cc1ccnc2c1NC(=O)c1cccnc1N2C1CC1,inactive
6,COc1ccc(OC)c(C(O)CNC(=O)CN)c1 (configuration not stated),inactive
7,O=C1NC(c2ccccc2)(c2ccccc2)C(=O)N1COP(=O)(O)O,inactive
8,O=C(OC1C[C@H]2CC[C@@H](C1)[N+]21CCCC1)C(O)(c1ccccc1)c1ccccc1 (some centres not stated),inactive
9,CCn1cc(C(=O)O)c(=O)c2cc(F)c(N3CCNCC3)cc21,inactive
10,O=C(O)CCNC(=O)c1ccc(N=Nc2ccc(O)c(C(=O)O)c2)cc1,inactive
11,CNCCCN1c2ccccc2CCc2ccccc21,inactive
12,CC1Cc2ccccc2N1NC(=O)c1ccc(Cl)c(S(N)(=O)=O)c1 (configuration not stated),inactive
13,Cc1nc2n(c(=O)c1CCN1CCC(c3noc4cc(F)ccc34)CC1)CCC[C@H]2O,inactive
14,CN(C)CC/C=C1\c2ccccc2COc2ccccc21,inactive
15,CCOC(=O)C1=C(C)NC(C)=C(C(=O)OC)C1c1cccc(Cl)c1Cl (configuration not stated),inactive
16,O=C1CCc2cc(OCCCCc3nnnn3C3CCCCC3)ccc2N1,inactive
17,O=C(O)COCCN1CCN(C(c2ccccc2)c2ccc(Cl)cc2)CC1 (configuration not stated),inactive
18,O=c1c(O)c(-c2ccc(O)c(O)c2)oc2cc(O)cc(O)c12,inactive
19,CC[C@]1(O)C[C@H]2CN(CCc3c([nH]c4ccccc34)[C@@](C(=O)OC)(c3cc4c(cc3OC)N(C=O)[C@H]3[C@@](O)(C(=O)OC)[C@H](OC(C)=O)[C@]5(CC)C=CCN6CC[C@]43[C@@H]65)C2)C1,15.3 nM (active)
20,Cn1cnc2c(F)c(Nc3ccc(Br)cc3Cl)c(C(=O)NOCCO)cc21,inactive
21,CC(COc1ccccc1)N(CCCl)Cc1ccccc1 (configuration not stated),inactive
22,O=C1Nc2ccc(Cl)cc2[C@@](C#CC2CC2)(C(F)(F)F)O1,inactive
23,CNCCC(Oc1ccc(C(F)(F)F)cc1)c1ccccc1 (configuration not stated),inactive
24,C[C@](N)(Cc1ccc(O)c(O)c1)C(=O)O,inactive
25,CCC1(c2ccccc2)C(=O)NCNC1=O,inactive
26,COc1ccccc1OCC(O)COC(N)=O (configuration not stated),inactive
27,CC[C@@]1(c2ccccc2)NC(=O)N(C)C1=O,inactive
